Experimental data published in ChEMBL document CHEMBL3988442, “University of Dundee, Small-Polar-MMV Screening Library” (2021).
About 13,000 (27%) of roughly 48,000 compounds showed an effect of 50% or more. Some of the results follow.

System: Wolbachia pipientis
Experiment: Anti-Wolbachia Cell-Based Screen
Format: functional
Parameters: scale not given: in the data most compounds retested in dose-response had high values
Conditions: 5 µM

Going from `CC(=O)N1CCC2(CCN(CC(C)C)C2)C1` (stereo not given) to `CC(C)CN1CCCC2(CCN(c3ccc(C#N)cn3)C2)C1.O=C(O)C(F)(F)F` (stereo not given), the “Percent Effect” value rises from -12.71% to -6.214%.

Going from `CCNC(=O)NC[C@H]1C[C@@H]2CCN1C[C@@H]2c1cc(-c2cccs2)nn1C` to `CCN(CC)C[C@H]1CN2CC[C@H]1C[C@@H]2CNC(=O)Nc1ccsc1`, the “Percent Effect” value rises from -4.515% to 12.78%.

Going from `O=C(O)C(F)(F)F.O=C(c1ccncc1F)N1C[C@@H]2OCCN(CC3CC3)[C@@H]2C1` to `CC(C)N1CCO[C@H]2CN(C(=O)Cc3ccsc3)C[C@H]21.O=C(O)C(F)(F)F`, the “Percent Effect” value rises from -13.64% to 16.26%.

Going from `c1cnc(Nc2ccc(C3CCCCN3)cn2)cn1` (stereo not given) to `Cc1cccc(Nc2ccc(C3CCCCN3)cn2)n1` (stereo not given), the “Percent Effect” value falls from 123.5% to 86.37%.

Compared with `Cc1cc(C)nc(Nc2ccc(C3CCCCN3)cn2)n1` (stereo not given), `Cc1ccc2nc(C)cc(C(=O)N[C@H]3COC[C@@H]3N3CCOCC3)c2c1` is lower in “Percent Effect” value: 126% for the first, -2.538% for the second.

Going from `CC(=O)N1CCOCC2(CCCNC2)C1` (stereo not given) to `Cl.O=C(N1CCOCC1)N1CCCC2(CCCNC2)C1` (stereo not given), the “Percent Effect” value rises from -30.9% to -22.36%.

Going from `CCCN1C[C@H]2CC[C@@H]1CN(C(=O)Cn1c(C)cc(C)nc1=O)C2` to `Cc1cc(C)n2nc(C(=O)N[C@H]3C[C@H]4CN(C)CCN4C3)cc2n1`, the “Percent Effect” value falls from -4.771% to -14.62%.

First: c1ccc(COC[C@@]23CCC[C@@H]2CN(Cc2ccccn2)C3)nc1
Second: O=C(O)C(F)(F)F.O=C(O)C(F)(F)F.c1ccc(CN2C[C@H]3CCC[C@@]3(COCC3CC3)C2)nc1
The “Percent Effect” value of the first is lower: -0.5697% for the first, 8.685% for the second.

Compared with `Cn1cc(CN2C[C@H]3CCC[C@@]3(COc3ccccn3)C2)cn1.O=C(O)C(F)(F)F.O=C(O)C(F)(F)F`, `Cn1cc(CN2CC[C@H]3CO[C@H](CNc4ncccn4)[C@H]3C2)cn1.O=C(O)C(F)(F)F.O=C(O)C(F)(F)F` is lower in “Percent Effect” value: 101.4% for the first, -23.96% for the second.

Compared with `Cn1cc(CN2C[C@H]3CCC[C@@]3(COc3cccnc3)C2)cn1`, `Cn1cc(CN2CCN3C[C@H](Oc4cccnc4)C[C@H]3C2)cn1` is lower in “Percent Effect” value: 95.98% for the first, -3.726% for the second.

Going from `Cc1nc(C(=O)N[C@H]2COC[C@@H]2N2CCCCC2)cs1` to `O=C(N[C@H]1COC[C@@H]1N1CCCC1)c1csc(-c2cccs2)n1`, the “Percent Effect” value rises from 100.8% to 103.2%.

Compared with `Cc1cc(C(=O)N[C@H]2COC[C@@H]2N2CCOCC2)c2ccc(F)cc2n1`, `Cc1ccc2nc(C)c(C)c(C(=O)N[C@H]3COC[C@@H]3N3CCCC3)c2c1` is higher in “Percent Effect” value: -11.09% for the first, -0.09991% for the second.

Compared with `O=C(N[C@H]1COC[C@@H]1N1CCCC1)c1csc(Cc2ccccc2)n1`, `CCCc1nc(C(=O)N[C@H]2COC[C@@H]2N2CCN(C)CC2)cs1` is lower in “Percent Effect” value: 115.4% for the first, 87.61% for the second.

Compared with `O=C(N[C@H]1COC[C@@H]1N1CCCC1)c1c[nH]nc1C1CCCCC1`, `O=C(c1csc(-c2ncccn2)n1)N1CCN2CCCCC2C1` (stereo not given) is lower in “Percent Effect” value: 3.503% for the first, -3.286% for the second.

Compared with `Fc1cnc(N2CCOCC3(CCCNC3)C2)nc1` (stereo not given), `CCCN1CC2(CCN(c3ncc(F)cn3)CC2)CC1C(=O)O` (stereo not given) is higher in “Percent Effect” value: -3.763% for the first, 2.005% for the second.

Going from `CC(C)c1ocnc1C(=O)N1CCC2(CC1)OCCO2` to `O=C(C1CCCO1)N1CCC2(CC1)CNCCO2` (stereo not given), the “Percent Effect” value falls from -1.453% to -5.383%.

Going from `O=S(=O)(NC[C@H]1C[C@@H]2CCN1C[C@@H]2CN1CCOCC1)c1ccccc1` to `CC[C@H]1CN2CC[C@H]1C[C@@H]2CNCc1ccc(OC)cc1`, the “Percent Effect” value rises from -10.01% to -6.876%.

Going from `c1c[nH]c2nc(C3CCCNC3)nc-2c1` (stereo not given) to `c1c[nH]c2nc(C3CCNCC3)nc-2c1`, the “Percent Effect” value rises from 109% to 118.5%.

Going from `Cl.O=C(NCC1CCC2(CCNCC2)O1)C1CC1` (stereo not given) to `Cl.Cl.Cn1ccc(CN2CCOCC23CCNCC3)n1`, the “Percent Effect” value rises from -17.62% to -7.915%.

Going from `O=C(c1onc2ccccc12)N1CCC2(CCCNC2)C1` (stereo not given) to `O=C(c1nc(=O)[nH]c2ccccc12)N1CCCC2(CCNC2)C1` (stereo not given), the “Percent Effect” value falls from 102.5% to 12.22%.

Compared with `COCC1CC2(CCN(Cc3ccccn3)CC2)CN1C(C)C` (stereo not given), `COCC1CC2(CCN(c3ccccn3)CC2)CN1C(C)C.O=C(O)C(F)(F)F.O=C(O)C(F)(F)F` (stereo not given) is higher in “Percent Effect” value: -12.67% for the first, 104.7% for the second.

First: Cc1cccc(CN2CC3C[C@]3(NC(=O)c3cccc(F)c3)C2)n1.O=C(O)C(F)(F)F (stereo not given in full)
Second: Cc1cccc(CN2CC3C[C@]3(NC(=O)c3ccoc3)C2)n1 (stereo not given in full)
The “Percent Effect” value of the first is higher: -4.676% for the first, -6.434% for the second.

Compared with `COCC1CC2(CCN(c3ccc(C)nn3)CC2)CN1C(C)C.O=C(O)C(F)(F)F` (stereo not given), `COCC1CC2(CCN(c3cc(OC)ncn3)CC2)CN1C(C)C.O=C(O)C(F)(F)F` (stereo not given) is higher in “Percent Effect” value: 99.94% for the first, 103.7% for the second.

Compared with `COc1cc(N2CCC[C@]3(C(=O)O)CN(C(C)C)C[C@@H]3C2)ncn1.O=C(O)C(F)(F)F`, `CCN1C[C@@H]2CN(c3cc(OC)ncn3)CCC[C@]2(C(=O)O)C1.O=C(O)C(F)(F)F` is lower in “Percent Effect” value: 8.121% for the first, -1.589% for the second.

First: Cc1ccc(N2CCC3(CCCN3Cc3ccn(C)n3)CC2)nn1.O=C(O)C(F)(F)F
Second: COCCCN1CCCC12CCN(c1ncccn1)CC2.O=C(O)C(F)(F)F
The “Percent Effect” value of the first is higher: 10.32% for the first, 8.313% for the second.

First: COCC1CC2(CCN(c3cccc(C)n3)CC2)CN1C(C)C.O=C(O)C(F)(F)F.O=C(O)C(F)(F)F (stereo not given)
Second: COCC1CC2(CCN(CC3CC3)CC2)CN1Cc1ccccn1.O=C(O)C(F)(F)F.O=C(O)C(F)(F)F (stereo not given)
The “Percent Effect” value of the first is higher: 94.82% for the first, 83.44% for the second.

Compared with `CCN1C[C@@H]2CN(Cc3cccs3)C[C@@H]2C1=O.O=C(O)C(F)(F)F`, `CC(C)N1CCO[C@H]2CN(C(=O)Cc3cccs3)C[C@H]21.O=C(O)C(F)(F)F` is higher in “Percent Effect” value: -3.908% for the first, 10.95% for the second.

Compared with `COCCNC(=O)C1(c2ccc(C)c(OC)c2)CCCC1`, `Cc1ccc(Cl)cc1-n1nnnc1C1(N2CCCC2)CCCCC1` is lower in “Percent Effect” value: -0.08716% for the first, -13.17% for the second.

Going from `CCN(CC)C[C@H]1CN2CC[C@H]1C[C@@H]2CNC(=O)c1ccco1` to `Cc1cccc(CN2C[C@@H]3OCCN(C)[C@@H]3C2)n1`, the “Percent Effect” value rises from -16.25% to 7.406%.

Compared with `CNc1ncc(CN(C)c2ncnc3onc(C)c23)cn1`, `CN(Cc1ccccc1)c1ncccc1CNC1CN2CCC1CC2` (stereo not given) is lower in “Percent Effect” value: 70.58% for the first, -8.195% for the second.

First: c1cncc(C(Cn2cnnc2)N2CCOCC2)c1 (stereo not given)
Second: c1csc(CN2CC[C@H]3C[C@H](c4ccncn4)O[C@@H]3C2)c1
The “Percent Effect” value of the first is lower: 3.663% for the first, 13.32% for the second.

First: Cc1cccc(CN2C[C@@H]3OCCN(c4cnccn4)[C@@H]3C2)n1.O=C(O)C(F)(F)F
Second: COCCN1CCO[C@H]2CN(Cc3cccc(C)n3)C[C@H]21.O=C(O)C(F)(F)F.O=C(O)C(F)(F)F
The “Percent Effect” value of the first is lower: -8.161% for the first, 106.4% for the second.

Going from `CC(C)N1CCO[C@H]2CN(Cc3cc[nH]n3)C[C@H]21.O=C(O)C(F)(F)F.O=C(O)C(F)(F)F` to `CS(=O)(=O)N[C@@H]1CN(Cc2ccncc2)C[C@@H]2CCCO[C@@H]21.O=C(O)C(F)(F)F.O=C(O)C(F)(F)F`, the “Percent Effect” value falls from 92.97% to -0.6746%.

Going from `Clc1ccc(-n2nnnc2C2(NCc3ccco3)CCCCC2)cc1` to `COc1ccc(-n2nnnc2C2(NCc3ccco3)CCCCC2)cc1`, the “Percent Effect” value rises from 73.59% to 77.41%.

Going from `Cc1cccc(-n2nnnc2C2(NCc3ccco3)CCCCC2)c1` to `CN(CCc1ccccc1)Cc1c(C2CC2)[nH]c2ncccc12`, the “Percent Effect” value rises from 79.56% to 128%.

First: CSc1nccc(N2CCN(C)C3(CCNC(=O)CC3)C2)n1 (stereo not given)
Second: CS(=O)(=O)c1ccc(CC(=O)N2CCN3CCNC(=O)C3C2)cc1 (stereo not given)
The “Percent Effect” value of the first is higher: -8.805% for the first, -12.31% for the second.

Compared with `c1ccc(NC[C@@H]2CCC[C@@H]3CN(Cc4csnn4)C[C@@H]32)nc1`, `c1ccc(CN2CC[C@H]3CO[C@H](CNc4ncccn4)[C@H]3C2)nc1` is lower in “Percent Effect” value: 5.24% for the first, -4.696% for the second.

Compared with `CS(=O)(=O)NC1CC2(CCN(CCF)CC2)Oc2ccccc21.O=C(O)C(F)(F)F` (stereo not given), `O=C(O)C(F)(F)F.O=C(O)C(F)(F)F.O=C(O)C(F)(F)F.c1ccc(CO[C@@H]2CO[C@@]3(CCN(Cc4ccccn4)C3)C2)nc1` is lower in “Percent Effect” value: 90.28% for the first, 19.79% for the second.

Compared with `CCC(O)Cn1cc(C2=CCN(Cc3cc(O)nc(C)n3)CC2)cn1` (stereo not given), `Cc1cc(CN2C[C@@H]3CN(C(=O)c4ccsc4)CCO[C@@H]3C2)no1.O=C(O)C(F)(F)F` is higher in “Percent Effect” value: 5.407% for the first, 15.19% for the second.

Going from `O=C(O)C(F)(F)F.O=C(O)C(F)(F)F.c1ccc(CN2CC[C@H]3CO[C@H](CNc4ncccn4)[C@H]3C2)cc1` to `O=C(O)C(F)(F)F.O=C(O)C(F)(F)F.O=C(O)C(F)(F)F.c1cnc(NC[C@H]2OC[C@@H]3CCN(Cc4cccnc4)C[C@@H]32)nc1`, the “Percent Effect” value falls from 109.8% to 106.3%.

Going from `c1cnc(NC[C@H]2OC[C@@H]3CCN(Cc4ccncc4)C[C@@H]32)nc1` to `O=C(O)C(F)(F)F.O=C(O)C(F)(F)F.O=C(O)C(F)(F)F.c1cnc(NC[C@H]2OC[C@@H]3CCN(Cc4nccs4)C[C@@H]32)nc1`, the “Percent Effect” value falls from 115% to 101%.

First: Cc1ccc(OCC(=O)N2CCN[C@H]3CS(=O)(=O)C[C@H]32)cn1
Second: N#CC1(c2ccccc2)CCN(C(=O)C2CCCN(C(N)=O)C2)CC1 (stereo not given)
The “Percent Effect” value of the first is lower: -8.198% for the first, 6.737% for the second.

For `CCC(CC)C(=O)N1CCOC2(CNC2)C1`, the “Percent Effect” value was -30.77%.
